Sampled rows, rich in hits. Any-hit rate of the full collection: about 2.5%.
Cruzain Triton = blocks cruzain activity in presence of Triton detergent; P25779; purified cruzain, Z-FR-AMC fluorescence, 0.01% Triton; Potency, µM, inactives show max response, negative = inhibition, most hits filed as inhibitors; hit rate 0.43% among 200,000; AID 1478;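 also: plate controls were neutral wells for no effect and buffer without enzyme for full effect; nearly all actives have a fitted effect of over 40% in size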
Target sequence (P25779 123-467 limits assumed): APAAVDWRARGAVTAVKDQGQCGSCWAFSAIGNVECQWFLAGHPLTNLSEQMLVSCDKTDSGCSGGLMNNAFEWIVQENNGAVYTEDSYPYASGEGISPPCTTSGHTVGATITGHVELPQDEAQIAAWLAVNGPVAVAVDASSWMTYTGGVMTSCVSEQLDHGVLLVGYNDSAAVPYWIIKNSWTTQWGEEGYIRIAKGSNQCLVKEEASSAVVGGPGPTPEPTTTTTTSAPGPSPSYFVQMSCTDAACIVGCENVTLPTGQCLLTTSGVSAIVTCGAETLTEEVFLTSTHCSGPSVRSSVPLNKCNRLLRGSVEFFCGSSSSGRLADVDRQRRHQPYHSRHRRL
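Purified cruzain (1.5 nM final) was preincubated with compounds for 15 min at room temperature in 100 mM sodium acetate pH 5.5, 5 mM DTT, 0.01% Triton X-100. Reaction started with 2 uM Z-FR-AMC; AMC fluorescence change over 60 s gave activity.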
Cruzain noTriton = cruzain (T. cruzi) inhibition without detergent; purified cruzain, Z-FR-AMC fluorescence, no detergent; P25779; hit rate 2.3% among 200,000; Potency, µM, inactives show max response, negative = inhibition, hits mostly inhibitors;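 also: plate controls were enzyme without inhibitor for no effect and buffer without enzyme for full effect; nearly all actives have a fitted effect of over 40% in size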
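Purified cruzain at 1.5 nM, pre-incubated 15 min with compound at room temperature in 100 mM sodium acetate pH 5.5, 5 mM DTT, 0.00005% Triton X-100. Reaction started with 2 uM Z-FR-AMC; AMC fluorescence increase over 60 s gives rate.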
* marks the source's active call; other numbers are inactive results; ? = inconclusive. Calls follow the shape of the dose curve; as a rule, active = well fitted curve in the direction sought with a large enough effect; inconclusive = small, poorly fitted or top-dose-only effect, or another doubt; inactive = no such curve, though single readings can be large; an effect the other way counts as inactive or inconclusive. Potency is read from the fitted curve at half-maximal effect.

SMILES | Cruzain Triton | Cruzain noTriton
COC(=O)c1sc(-c2ccccc2)cc1NC(=O)c1ccc(OC)cc1 | -8% | ?
COc1cc(OC)c(OC)cc1/C=N/NC(=O)C[n+]1ccccc1 | -5% | -13%
CC(C)Oc1ccc(/C=N/NC(=O)C(CSCc2ccccc2)NC(=O)c2ccc([N+](=O)[O-])cc2)cc1 (centres undefined) | -3% | 20µM*
CC1=NN(c2nc(-c3ccc(F)cc3)cs2)C(=O)C1 | 0% | 0%
CCNc1ccc(C(=O)OCC(=O)NCc2ccc(C)cc2)cc1[N+](=O)[O-] | -4% | 2%
CCN(CC)S(=O)(=O)c1ccc2nc(NC(=O)c3cncc(Br)c3)sc2c1 | -1% | -12%
O=S(=O)(c1cccc(-c2nc3ccccc3s2)c1)N1CCCC1 | -7% | 6%
COc1cc(NC(=O)CSc2nc(C)c(C)c(C)n2)c(C)cc1[N+](=O)[O-] | -2% | 5%
Cc1cc(C(=O)COc2ccc(C#N)cc2)c(C)n1-c1ccc2c(c1)OCO2 | -2% | 25µM*
COc1cccc(CN(C(=O)c2oc3ccc(Br)cc3c2C)C2CCS(=O)(=O)C2)c1 (centres undefined) | -6% | 17%
Cc1ccc(NC(=O)c2sc3ccccc3c2Cl)nc1 | 0% | -11%
COc1ccc(S(=O)(=O)NCC(c2ccco2)N2CCN(c3ccccc3F)CC2)cc1C (centres undefined) | -6% | 6%
CC(C)c1ccc(C(=O)Nc2ccc(N3CCOCC3)cc2)cc1 | -1% | -4%
CC1CCN(S(=O)(=O)c2ccc(NC(=O)N3c4ccccc4Sc4ccccc43)cc2)CC1 | -1% | 13µM*
COc1ccc(OC)c(-n2c(=O)[nH]c3cc(C(=O)NCCc4ccc(OC)c(OC)c4)ccc3c2=O)c1 | -2% | ?
N#Cc1c(N)nc(SCC(=O)C23CC4CC(CC(C4)C2)C3)c(C#N)c1-c1ccc(Cl)cc1 | 3% | 4µM*
COC(=O)CN1C(=O)CSc2ccc(S(=O)(=O)Nc3cccc(C)c3)cc21 | -7% | -14%
O=C(/C=C\c1ccco1)Nc1nc(-c2ccccc2)cs1 | 1% | 10%
CN(C)S(=O)(=O)c1cccc(N=C2NN=C(c3ccccc3)CS2)c1 | -3% | 32µM*
COc1ccc(S(=O)(=O)N2CCN(Cc3ccc4c(c3)OCO4)CC2)cc1OC | 0% | -7%
COc1ccc(-c2nc3c(c(SCC(=O)Nc4ccccc4F)n2)Cc2cc(C)ccc2O3)cc1 | -2% | -7%
COc1ccc(-c2nc3sc(CCNC(=O)C(=O)Nc4ccc(C)c(C)c4)c(C)n3n2)cc1 | -1% | -10%
CCc1ccc(NC(=O)CC2C(=O)N(c3cccc(OC)c3)C(=O)N2Cc2ccc(F)cc2)cc1 (centres undefined) | -8% | 3%
Cc1ccc(-n2ncc(C(=O)NCCN3CCc4ccccc4C3)c2C2CCNCC2)cc1C | 0% | 6%
NC1=NC([S][Hg][c]2ccc(N)cc2)c2ncn([C@@H]3O[C@H](CO)[C@@H](O)[C@@H]3O)c2N1 (some centres undefined) | 9% | 22%
SMILES | Cruzain Triton | Cruzain noTriton
COc1cccc(NC(=O)/C(C#N)=C/c2c(C)n(Cc3ccccc3)c3ccccc23)c1 | -3% | 7.9µM*
COC(=O)c1c(C(=O)OC)c(C)n(Cc2ccco2)c1C | 4% | 1%
COc1ccc(C)cc1NC(=O)C(CCSC)NS(=O)(=O)c1ccc2c(c1)oc(=O)n2C (centres undefined) | 2% | 0%
COc1cccc(CN2CC(O)=C(c3nc(-c4ccc(Cl)cc4)cs3)C2=N)c1 | -10% | 13µM*
COc1ccccc1N1CCN(S(=O)(=O)c2c(C)sc3ncn(CC(=O)N(C)c4ccc(C(C)C)cc4)c(=O)c23)CC1 | -5% | 23%
Cc1ccc(NC(=O)c2ccc(CNS(=O)(=O)c3cccc(C(F)(F)F)c3)cc2)cc1 | -13% | 25µM*
CCOc1cc(C2c3c(-c4cc(C)ccc4O)n[nH]c3C(=O)N2CCCOC(C)C)ccc1O (centres undefined) | -18% | -4%
CC(C)c1ccc(NC(=O)Cn2c(=O)n(Cc3nc(-c4ccccc4)no3)c(=O)c3cc4c(cc32)OCO4)cc1 | 0% | 13µM*
Cc1ccc(CSc2nc(-c3cccs3)ccc2C#N)cc1 | -3% | 25µM*
Cc1c(C)n(Cc2ccccc2)c2ccc(C(=O)NCc3ccc(OC(C)C)cc3)cc12 | 2% | 25µM*
COc1cc2c(cc1NC(=O)COc1cc(C)cc(C)c1)oc1ccccc12 | 0% | 5%
COc1ccc(/C=N/NC(=O)CCSc2nc3ccccc3s2)cc1OC | -10% | ?
O=S1(=O)c2ccccc2N(Cc2ccc(Cl)cc2F)c2ccccc21 | -9% | 32µM*
O=S(=O)(c1ccc(Cl)cc1)c1nc(-c2ccccc2F)oc1NCc1ccccc1 | -2% | -10%
CCOc1ccc2nc(N3CCCCCC3)sc2c1 | -1% | -6%
COc1ccccc1-c1nc(SCC(=O)c2ccc(Cl)cc2)n[nH]1 | -3% | -12%
CCCCOc1ccc(C2=NC(c3ccncc3)=Nc3ccc(OCC)cc3N2)cc1 | -9% | 0%
COc1ccc(C(=O)NCC(=O)OCC(=O)c2ccc3c(c2)OCCO3)cc1 | 16µM* | 13µM*
CCc1ccc(C(=O)c2c(N)c(-c3nc(-c4ccc5c(c4)OCO5)cs3)c3ccccn23)cc1 | -2% | 2.5µM*
COc1cc(OC)c2c(-c3cccc(/C=C/c4ccc(F)cc4)c3)cc(=O)oc2c1 | 3% | 10µM*
Cc1ccccc1-c1nc2scc(CCNS(=O)(=O)c3ccccc3)n2n1 | -9% | -9%
COc1ccc(C(=O)C(OC(=O)CNC(=O)c2ccco2)c2ccccc2)cc1 (centres undefined) | 4µM* | 3.2µM*
Cc1ccc(SCc2nnc(NC(=O)c3ccccc3)s2)cc1 | 7% | 10µM*
O=C(COC(=O)CNC(=O)c1sc2ccccc2c1Cl)Nc1c(Cl)cc(Cl)cc1Cl | 25µM* | ?
CSc1ccc(CCNc2ncnc3onc(C)c23)cc1 | 1% | 12%
SMILES | Cruzain Triton | Cruzain noTriton
O=C(CSc1nc(=O)n(Cc2ccccn2)c2c1CCC2)Nc1cccc(Cl)c1 | -4% | ?
COc1ccc(-c2noc(-c3cc(C(C)C)[nH]n3)n2)cc1 | -5% | 14%
CCCCc1ccc(-c2c(C#N)c(N)nc3c2CCCC3)s1 | 5% | 25µM*
CCOC(=O)CCCN1C(=O)CCn2nc(-c3cn(C)c4ccccc34)cc21 | -7% | ?
O=C(CSc1cn(CC(=O)N2CCCC2)c2ccccc12)Nc1ccc(Cl)cc1 | -4% | -13%
COc1ccc(C(c2c(C)[nH]n(C(N)=S)c2=O)C(C#N)C#N)cc1 (centres undefined) | 2% | -17%
CCCCCCN(C(=O)CCCCCN1C(=O)NC(c2ccc(-c3ccccc3)cc2)C(C(=O)OCc2ccccc2)=C1C)C(C(=O)NCCCC)c1ccc(O)cc1 (centres undefined) | -1% | 6.3µM*

Screens (PubChem BioAssay)
